Assay results reported in PubChem BioAssay AID1929 (Vanderbilt High Throughput Screening Facility, 2009).
Values without a mark were called inactive. How the calls were made is not given here.

biological target: Muscarinic acetylcholine receptor M3 (Homo sapiens) (UniProt P20309); test: hM3 positive allosteric modulation, ACh fold-shift, SAR follow-up, selectivity assay for M4 PAM project, cell-based, analogs, calcium (AID 1929); conditions: hM3 cells, ACh CRC fold-shift, calcium mobilization; with ACh 0.1 µM; with compound at fixed dose
Sequence (P20309 whole entry, looked up): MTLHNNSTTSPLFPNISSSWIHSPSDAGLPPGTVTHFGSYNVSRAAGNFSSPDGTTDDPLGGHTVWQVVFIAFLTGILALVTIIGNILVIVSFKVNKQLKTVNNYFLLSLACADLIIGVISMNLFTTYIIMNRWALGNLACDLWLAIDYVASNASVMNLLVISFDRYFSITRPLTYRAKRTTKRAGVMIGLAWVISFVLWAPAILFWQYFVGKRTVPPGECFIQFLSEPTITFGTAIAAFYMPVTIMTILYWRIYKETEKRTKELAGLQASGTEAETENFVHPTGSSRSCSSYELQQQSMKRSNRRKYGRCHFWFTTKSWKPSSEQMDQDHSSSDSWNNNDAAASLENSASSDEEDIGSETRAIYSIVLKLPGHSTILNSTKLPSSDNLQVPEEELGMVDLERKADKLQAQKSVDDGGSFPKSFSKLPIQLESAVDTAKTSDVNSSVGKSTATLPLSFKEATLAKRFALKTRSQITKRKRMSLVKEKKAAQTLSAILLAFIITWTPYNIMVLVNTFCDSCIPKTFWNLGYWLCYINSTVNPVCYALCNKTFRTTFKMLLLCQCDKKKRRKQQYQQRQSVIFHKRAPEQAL

Compound	ACh response, % max
Cc1cc(OCc2ccncc2)nc2sc(C(=O)NCc3cc(F)ccc3F)c(N)c12	96.3
Cc1cc(OCCN2CCOCC2)nc2sc(C(=O)NC(C)(C)C)c(N)c12	96.8
Cc1cc(OCc2ccncc2)nc2sc(C(=O)NCc3cccc(F)c3F)c(N)c12	94.7
COc1ccc(CNC(=O)c2sc3nc(OCc4ccncc4)cc(C)c3c2N)cc1	90.1
